# Experimental data as given in PubChem BioAssay (NCATS).
# Records with an inconclusive call do not appear. Where a call stands in place of a potency, no number is given. Calls of active or inactive are those of the source. Unless noted, calls follow the shape of the dose curve; as a rule, active = well fitted curve in the direction sought with a large enough effect; inconclusive = small, poorly fitted or top-dose-only effect, or another doubt; inactive = no such curve, though single readings can be large; an effect the other way counts as inactive or inconclusive.
# How the values were obtained:
# [1] = tested on: Zika virus NS2B-NS3 protease (linked); assay: 384 well plate NINDS AMC confirmatory qHTS for Zika virus inhibitors (AID 1347163); also: nearly all actives have a fitted effect of over 50% in size; also: potency is read from the fitted curve at half-maximal effect;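 as to activity change, negative = inhibition: linked protease at 5 30 or 60 nM final depending on run; fluorescence of AMC released from Ac-VKTGKR-AMC peptide cleaved by the protease; top concentration of the series differs between compounds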
# Outline: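 Enzyme (5, 30 or 60 nM final) first met test compounds for ~15 min. The AMC-tagged peptide Ac-VKTGKR-AMC followed at 30 microM. Fluorescence was then recorded at 25 min and scaled against no-enzyme and no-inhibitor wells.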
# [2] = target: Glucocorticoid receptor (Homo sapiens) (UniProt P04150); assay: GR-GFP Redistribution (AID 450;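 active = compounds whose dose series gives a full or clear partial fitted curve of increased nuclear translocation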; also: potency is read from the fitted curve at half-maximal effect); settings: U2OS GR-GFP nuclear translocation, laser cytometry, 2 h
# Chain of Glucocorticoid receptor (Homo sapiens) (P04150 whole entry, looked up, the tested form may be a part): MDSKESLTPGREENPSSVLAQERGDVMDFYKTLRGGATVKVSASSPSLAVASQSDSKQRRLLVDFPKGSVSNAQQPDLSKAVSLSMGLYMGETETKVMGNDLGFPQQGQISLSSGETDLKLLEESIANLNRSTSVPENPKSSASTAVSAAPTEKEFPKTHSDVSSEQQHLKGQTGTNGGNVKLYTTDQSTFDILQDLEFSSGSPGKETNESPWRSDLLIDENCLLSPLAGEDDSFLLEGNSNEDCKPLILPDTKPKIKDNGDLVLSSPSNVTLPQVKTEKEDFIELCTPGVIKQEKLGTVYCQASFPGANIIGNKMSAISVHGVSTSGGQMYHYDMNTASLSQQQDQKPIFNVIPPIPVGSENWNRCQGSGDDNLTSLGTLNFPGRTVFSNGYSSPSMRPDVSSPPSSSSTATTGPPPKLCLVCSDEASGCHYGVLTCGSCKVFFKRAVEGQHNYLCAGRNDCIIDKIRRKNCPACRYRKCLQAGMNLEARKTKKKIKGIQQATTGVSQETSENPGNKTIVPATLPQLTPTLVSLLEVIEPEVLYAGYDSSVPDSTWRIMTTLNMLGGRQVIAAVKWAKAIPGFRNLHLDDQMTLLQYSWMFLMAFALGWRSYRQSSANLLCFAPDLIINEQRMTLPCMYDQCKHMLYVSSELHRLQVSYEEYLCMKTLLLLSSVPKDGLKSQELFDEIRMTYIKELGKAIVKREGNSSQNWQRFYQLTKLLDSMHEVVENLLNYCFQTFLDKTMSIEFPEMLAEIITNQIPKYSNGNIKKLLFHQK
# [3] = target: Glucocorticoid receptor (Homo sapiens) (UniProt P04150); assay: GR-EFC Redistribution (AID 451; calls by dose curve; also: potency is read from the fitted curve at half-maximal effect); settings: CHO-K1 GR-EFC translocation, beta-gal luminescence, 2 h
# Outline: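 CHO-K1 cells expressing nuclear EA and GR-ED fragments of b-gal; compounds titrated up to 46 uM final, 2 h at 37 C. GR nuclear translocation read as complemented b-gal luminescence after 1 h RT detection.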
# [4] = target: Mitogen-activated protein kinase 10 (Mus musculus) (UniProt Q61831); assay: JNK3 AlphaScreen Assay (AID 530; active = well fitted curve in either direction with a large enough effect, not every such curve was filed as active;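 also: kinase came from lysate of stimulated human HepG2 cells; signal reports phosphorylation of biotinylated GST-cJun 1-79 at Ser73 with 10 µM ATP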)
# Outline: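 HepG2 lysate (IL-1b/TNFa pre-activated) + biotin-GST-cJun 1-79 + anti-pSer73 cJun; cpd titration, 15 min RT; ATP 10 uM start; Tris pH 7.6, MgCl2, DTT, vanadate; beads in EDTA buffer; AlphaScreen.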
# [5] = target: 3',5'-cyclic-AMP phosphodiesterase 4B (Homo sapiens) (UniProt Q07343); assay: qHTS Assay for Inhibitors of PDE-IV (AID 607; active = well fitted activation curve with a large enough effect in the main read-out, with a control signal flat, not every such curve was filed as active)
# Chain of 3',5'-cyclic-AMP phosphodiesterase 4B (Homo sapiens) (Q07343 whole entry, looked up): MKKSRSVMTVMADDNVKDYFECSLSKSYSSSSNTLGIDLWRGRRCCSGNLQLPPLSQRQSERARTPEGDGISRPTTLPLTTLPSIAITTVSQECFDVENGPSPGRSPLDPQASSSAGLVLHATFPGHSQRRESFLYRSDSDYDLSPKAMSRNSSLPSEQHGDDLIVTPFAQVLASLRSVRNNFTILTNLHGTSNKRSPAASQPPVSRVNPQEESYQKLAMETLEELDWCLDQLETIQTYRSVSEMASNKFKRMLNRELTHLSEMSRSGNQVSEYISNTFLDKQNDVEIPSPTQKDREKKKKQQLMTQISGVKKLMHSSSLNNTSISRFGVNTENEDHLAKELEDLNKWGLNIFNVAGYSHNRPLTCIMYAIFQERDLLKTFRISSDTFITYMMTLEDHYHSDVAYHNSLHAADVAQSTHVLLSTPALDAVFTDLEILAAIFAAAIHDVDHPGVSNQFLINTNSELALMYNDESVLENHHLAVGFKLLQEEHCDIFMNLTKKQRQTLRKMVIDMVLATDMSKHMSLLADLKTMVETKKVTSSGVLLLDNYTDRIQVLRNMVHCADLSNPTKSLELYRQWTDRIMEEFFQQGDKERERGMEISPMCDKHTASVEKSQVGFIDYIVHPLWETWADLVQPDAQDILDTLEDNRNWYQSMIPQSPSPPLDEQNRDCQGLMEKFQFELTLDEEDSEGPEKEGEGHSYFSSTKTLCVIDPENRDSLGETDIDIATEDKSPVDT
# Outline: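 Cell-based read-out of cAMP via a modified cyclic nucleotide-gated channel and membrane potential dye (535/590 nm) in HEK293 cells expressing PDE4 endogenously. Compounds tested up to 22.9 uM final; 100 uM RO 20-1724 reference.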
# [6] = target: Cytochrome P450 2D6 (Homo sapiens) (UniProt P10635); assay: qHTS Assay for Inhibitors and Substrates of Cytochrome P450 2D6 (AID 891);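 also: luciferin methyl ether substrate demethylated by CYP2D6 with NADPH regeneration; nearly all actives have a fitted effect of over 60% in size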
# Chain of Cytochrome P450 2D6 (Homo sapiens) (P10635 whole entry, looked up): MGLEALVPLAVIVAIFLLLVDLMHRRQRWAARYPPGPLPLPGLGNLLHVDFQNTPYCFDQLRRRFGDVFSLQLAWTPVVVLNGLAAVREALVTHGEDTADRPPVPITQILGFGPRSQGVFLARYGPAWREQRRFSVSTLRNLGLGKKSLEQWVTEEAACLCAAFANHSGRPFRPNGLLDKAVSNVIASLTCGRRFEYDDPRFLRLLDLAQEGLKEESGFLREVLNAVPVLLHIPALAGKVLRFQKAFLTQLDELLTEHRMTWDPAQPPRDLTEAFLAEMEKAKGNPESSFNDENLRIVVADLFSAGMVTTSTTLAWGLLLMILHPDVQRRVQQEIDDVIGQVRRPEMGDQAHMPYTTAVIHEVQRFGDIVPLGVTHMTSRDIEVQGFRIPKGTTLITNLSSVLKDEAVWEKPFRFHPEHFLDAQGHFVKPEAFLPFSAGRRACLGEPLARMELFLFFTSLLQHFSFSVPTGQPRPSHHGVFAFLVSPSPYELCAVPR
# Outline: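 Luminescent read-out of luciferin formed by 5 nM human CYP2D6 demethylating 30 uM Luciferin-ME EGE (Km level) over 60 min at room temperature after NADPH regeneration addition. Data normalized to full inhibition by 1.43 uM quinidine.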
# [7] = Viability counterscreen for antagonist of constitutive androstane receptor (CAR) against the NCATS DSHEA and TCM libraries (AID 1794837);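 also: compound exposure lasted 24 h before viability reading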
# Outline: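 Cell viability, CellTiter-Fluor, Ex/Em 405/540 nm, 1 h at 37C. HepG2-CYP2B6-hCAR, 2,500 cells/well; cpds + CITCO 48 uM final (antagonist mode), 24 h, 37C/5% CO2.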
# [8] = target: Nuclear receptor subfamily 1 group I member 3 (Homo sapiens) (UniProt Q14994); assay: Primary qHTS for agonist of constitutive androstane receptor (CAR) against the NCATS DSHEA and TCM libraries (AID 1794839); settings: Potency: CAR antagonist co-added at 0.75 µM unless noted; also: potency is read from the fitted curve at half-maximal effect;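 as to activation: HepG2 cells expressing human CAR with a CYP2B6 reporter plus PK11195 antagonist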
# Chain of Nuclear receptor subfamily 1 group I member 3 (Homo sapiens) (Q14994 whole entry, looked up): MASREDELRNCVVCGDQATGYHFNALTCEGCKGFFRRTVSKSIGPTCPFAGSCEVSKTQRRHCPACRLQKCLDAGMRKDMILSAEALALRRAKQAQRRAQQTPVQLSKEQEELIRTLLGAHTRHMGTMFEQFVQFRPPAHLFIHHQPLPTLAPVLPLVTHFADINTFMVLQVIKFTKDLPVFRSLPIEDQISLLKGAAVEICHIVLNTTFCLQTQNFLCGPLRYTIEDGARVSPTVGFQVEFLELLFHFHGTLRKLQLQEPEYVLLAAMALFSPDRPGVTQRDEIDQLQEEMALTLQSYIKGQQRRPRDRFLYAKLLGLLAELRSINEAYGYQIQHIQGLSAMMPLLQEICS
# Outline: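 Luminescence from ONE-Glo luciferase was the agonist read-out in HepG2-CYP2B6-hCAR cells exposed 24 h to test substances. Wells also held the CAR antagonist PK11195 at 0.75 µM final. Viability was by CellTiter-Fluor fluorescence.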
# [9] = HepG2 viability counterscreen (readout 2: ATP content) against the NCATS DSHEA and TCM libraries (AID 1794840)
# Outline: (§1)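 1,000 HepG2 cells/well, 4 h attach; compounds ~24 h, 37C/5% CO2. Readout 1: GF-AFC 25 uM final, 30 min, fluorescence 380/510 nm. Readout 2: CellTiter-Glo, 30 min RT, luminescence.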
# [10] = HepG2 viability counterscreen (readout 1: protease activity) against the NCATS DSHEA and TCM libraries (AID 1794841);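 also: cells exposed to compounds for about 24 h before the protease read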
# Outline: as §1
# [11] = KB-3-1 P-gp reporter qHTS against the NCATS DSHEA and TCM libraries (AID 1919975)
# Outline: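 CellTiter-Glo luminescence viability readout; KB-3-1 parental cells, 500/well, attached ~4 h, then compound for ~72 h, 37C, 5% CO2. Bortezomib intraplate control.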
# [12] = target: Cytochrome P450 1A2 (Homo sapiens) (UniProt P05177); assay: qHTS for inhibitors of CYPIA2 against the NCATS DSHEA and TCM libraries (AID 1919976); also: potency is read from the fitted curve at half-maximal effect;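 as to activity change, negative = inhibition: light from luciferin formed by CYP1A2 from a pro-luciferin substrate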
# Chain of Cytochrome P450 1A2 (Homo sapiens) (P05177 whole entry, looked up): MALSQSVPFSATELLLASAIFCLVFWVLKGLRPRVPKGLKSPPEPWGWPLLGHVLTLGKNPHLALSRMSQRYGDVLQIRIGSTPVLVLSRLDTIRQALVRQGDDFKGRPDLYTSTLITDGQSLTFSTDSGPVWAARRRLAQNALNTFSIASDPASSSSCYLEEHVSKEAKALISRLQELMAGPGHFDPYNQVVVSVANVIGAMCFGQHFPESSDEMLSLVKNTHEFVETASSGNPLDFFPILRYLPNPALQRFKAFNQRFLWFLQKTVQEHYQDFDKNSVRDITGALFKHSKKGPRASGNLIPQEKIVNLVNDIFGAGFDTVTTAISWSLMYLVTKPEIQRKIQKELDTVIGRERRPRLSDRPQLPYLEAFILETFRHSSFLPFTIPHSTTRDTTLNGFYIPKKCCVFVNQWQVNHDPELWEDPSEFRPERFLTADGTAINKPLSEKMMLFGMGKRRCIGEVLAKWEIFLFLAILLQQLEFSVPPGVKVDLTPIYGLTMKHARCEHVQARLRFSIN
# Outline: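 Furafylline served as the plate control. Compounds met CYP1A2 and pro-luciferin substrate 15 min before NADPH regeneration solution (1x) was added; after 30-45 min at RT, P450-Glo reagent was added for 30 min and luminescence was measured.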
# [13] = qHTS Counterscreen for compound interference against the NCATS DSHEA and TCM libraries (AID 1919978); settings: firefly luciferase detection reagent interference, luminescence;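 also: compounds preincubated with 1 µM D-luciferin or buffer before detection reagent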
# Outline: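 Luminescence counterscreen for detection-kit interference: compounds at 19.5 nM–39.8 uM final, 15 min RT with 1 uM D-luciferin or buffer only; detection reagent added, 30 min RT, then read.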
# [14] = target: Nuclear receptor subfamily 1 group I member 2 (Homo sapiens) (UniProt O75469); assay: Dual reporter qHTS for antagonist of Pregnane X Receptor (hPXR) against the NCATS DSHEA and TCM libraries: Luminescence Readout (AID 1920060);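 also: HepG2 cells carrying hPXR luciferase reporter stimulated with rifampicin at 2 µM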
# Chain of Nuclear receptor subfamily 1 group I member 2 (Homo sapiens) (O75469 whole entry, looked up): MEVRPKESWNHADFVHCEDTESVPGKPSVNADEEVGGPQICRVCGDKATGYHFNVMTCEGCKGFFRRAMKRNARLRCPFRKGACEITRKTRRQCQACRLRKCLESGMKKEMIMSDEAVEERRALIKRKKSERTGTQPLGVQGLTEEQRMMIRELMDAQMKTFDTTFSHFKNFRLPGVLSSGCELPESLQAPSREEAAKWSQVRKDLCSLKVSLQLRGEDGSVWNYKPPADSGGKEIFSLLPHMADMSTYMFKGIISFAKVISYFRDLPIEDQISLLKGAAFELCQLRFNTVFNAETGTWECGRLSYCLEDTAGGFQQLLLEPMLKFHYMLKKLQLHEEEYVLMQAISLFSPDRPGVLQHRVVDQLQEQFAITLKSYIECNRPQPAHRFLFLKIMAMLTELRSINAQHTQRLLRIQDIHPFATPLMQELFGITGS
# Outline: (§2)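 In antagonist mode, 2 uM rifampicin was added to hPXR-Luc HepG2 cells alongside test substances, incubated 24 h at 37 C; luminescence gave reporter activity, and CellTiter-Fluor fluorescence (405/540 nm) gave viability.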
# [15] = Dual reporter qHTS for antagonist of Pregnane X Receptor (hPXR) against the NCATS DSHEA and TCM libraries: Fluorescence Readout (AID 1920061)
# Outline: as §2
# [16] = Confirmatory qHTS for VERO E6 Cytotoxicity Assay: Counterscreen for SARS-CoV-2 CPE Assay (AID 1508605; calls by dose curve; also: nearly all actives have a fitted effect of over 60% in size; also: potency is read from the fitted curve at half-maximal effect)
# [17] = target: Cytochrome P450 3A4 (Homo sapiens) (UniProt P08684); assay: qHTS Assay for Inhibitors and Substrates of Cytochrome P450 3A4 (AID 884); also: potency is read from the fitted curve at half-maximal effect; nearly all actives have a fitted effect of over 50% in size
# Chain of Cytochrome P450 3A4 (Homo sapiens) (P08684 whole entry, looked up): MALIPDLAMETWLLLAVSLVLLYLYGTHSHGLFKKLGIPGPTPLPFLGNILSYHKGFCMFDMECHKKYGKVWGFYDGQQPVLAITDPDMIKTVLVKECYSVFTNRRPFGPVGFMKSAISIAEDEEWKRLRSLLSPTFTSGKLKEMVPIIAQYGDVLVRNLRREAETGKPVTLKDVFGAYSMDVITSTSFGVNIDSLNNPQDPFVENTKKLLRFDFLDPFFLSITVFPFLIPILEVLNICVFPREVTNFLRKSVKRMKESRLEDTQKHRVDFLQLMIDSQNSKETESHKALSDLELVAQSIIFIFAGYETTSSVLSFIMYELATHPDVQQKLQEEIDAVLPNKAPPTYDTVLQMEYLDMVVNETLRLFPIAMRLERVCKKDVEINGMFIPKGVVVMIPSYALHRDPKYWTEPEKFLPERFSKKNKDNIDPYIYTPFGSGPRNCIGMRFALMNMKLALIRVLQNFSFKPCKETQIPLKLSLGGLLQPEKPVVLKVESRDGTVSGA
# Outline: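 Luminescent readout of luciferin produced by CYP3A4 (20 nM) dealkylation of Luciferin-PPXE, 25 uM (its KM). NADPH-driven reaction ran 60 min at RT after 10 min compound preincubation; data scaled to 57 uM ketoconazole as 100% inhibition.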
# [18] = target: Cytochrome P450 3A4 (Homo sapiens) (UniProt P08684); assay: qHTS Assay for Activators of Cytochrome P450 3A4 (AID 885); also: nearly all actives have a fitted effect of over 65% in size
# Outline: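 Luminescent readout of luciferin formed from 25 uM Luciferin-PPXE (KM level) by 20 nM CYP3A4 in 200 mM KPO4, with 60 min NADPH-driven reaction at room temperature after 10 min compound exposure. Ketoconazole (57 uM) defined 100% inhibition.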
# [19] = qHTS Assay for Lipid Storage Modulators (AID 1519; calls by dose curve); settings: Drosophila S3 cells, BODIPY lipid droplet/cell ratio, laser cytometry, cells loaded with oleic acid
# Outline: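 Cells seeded at 5,000 per well were treated with compounds over a concentration series and loaded with oleic acid (400 uM, as added). Lipid droplet fluorescence (488 nm excitation, 500-530 nm channel) was read by laser-scanning cytometry and normalized to 20 uM Triacsin C.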
# [20] = qHTS profiling for inhibitors of Plasmodium falciparum proliferation (AID 504749); also: nearly all actives have a fitted effect of over 60% in size; settings: P. falciparum in erythrocytes, SYBR Green DNA, 72 h, at 28.7 µM (top of the series)
# Outline: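 SYBR Green fluorescence (ex 485 nm, em 535 nm) reports parasite DNA after 72 h compound exposure of infected red cells at 0.3% parasitemia, 2.5% hematocrit; signal normalized to 0.29 uM artemisinin and vehicle wells.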
compound,measurement,setting,value
CN(C)C1C(=O)C(C(N)=O)=C(O)[C@@]2(O)C(=O)C3=C(O)c4c(O)ccc(Cl)c4[C@](C)(O)C3CC12 (stereo not given in full),Potency,[1],282 µM (active)
CN(C)[C@@H]1C(=O)C(C(N)=O)=C(O)[C@]2(O)C(=O)C3=C(O)c4c(O)cccc4[C@@](C)(O)[C@@H]3C[C@@H]12,Potency,[2],> 46 µM (inactive)
same,Potency,[3],> 46 µM (inactive)
same,outcome,[4],inactive
same,Potency,[5],inactive
same,Potency,[6],inactive
same,Potency,[1],inactive
N#CC(O[C@@H]1O[C@H](CO[C@@H]2O[C@H](CO)[C@@H](O)[C@H](O)[C@H]2O)[C@@H](O)[C@H](O)[C@H]1O)c1ccccc1 (stereo not given in full),outcome,[7],inactive
same,Potency,[8],inactive
same,outcome,[9],inactive
same,outcome,[10],inactive
same,outcome,[11],inactive
same,Potency,[12],inactive
same,max response,[13],-0.601% (inactive)
same,outcome,[14],inactive
same,outcome,[15],inactive
COC(=O)[C@@]12OC[C@]34[C@H]([C@@H](O)[C@@H]1O)[C@@]1(C)CC(=O)C(O)=C(C)[C@@H]1C[C@H]3OC(=O)[C@H](OC(=O)/C=C(\C)C(C)C)[C@@H]24,Potency,[16],0.127 µM (active)
CCCCCCC(C)(C)c1cc(O)c2c(c1)OC(C)(C)C1CC=C(CO)C[C@H]21 (stereo not given in full),Potency,[16],inactive
CC(C)(O)/C=C\C(=O)[C@](C)(O)[C@H]1[C@H](O)C[C@]2(C)[C@@H]3CC=C4[C@@H](C=C(O)C(=O)C4(C)C)[C@]3(C)C(=O)C[C@@]12C,Potency,[3],> 9.22 µM (inactive)
same,"activity change, negative = inhibition",[4],2.97% [at 11.4 µM] (inactive)
same,Potency,[5],inactive
same,Potency,[17],0.398 µM (active)
same,"activity change, positive = activation",[18],-93.2% [at 11.4 µM] (inactive)
C=C(C)[C@@H]1CCC(C)=C[C@H]1c1c(O)cc(CCCCC)cc1O,outcome,[7],inactive
same,Potency,[8],31.6 µM [setting not given] (active)
same,outcome,[9],inactive
same,outcome,[10],inactive
same,outcome,[11],inactive
same,Potency,[12],11.2 µM (active)
same,max response,[13],0.918% (inactive)
same,outcome,[14],inactive
same,outcome,[15],inactive
CCC1/C=C/C=CCC(C)C(O)[C@@](C)(O)C(=O)C(C)C(O)C(C)C(=O)C(C)C(O)C(C)C=CC(=O)O[C@H]2C(C)C(CC1)O[C@]1(CCC(C)C(CC(C)O)O1)C2C (stereo not given in full),Potency,[17],7.94 µM (active)
same,Potency,[18],inactive
O=C1CC(c2ccc(O)cc2)Oc2cc(O)cc(O)c21 (stereo not given),"activity change, negative = inhibition",[19]; at 57.5 µM (top of the series),9.01% (inactive)
same,max response,[19]; measured here: cell count channel max response,-5.6%
same,max response,[19]; measured here: lipid channel max response,4.14%
CNC(C)[C@@H](O)c1ccc(O)cc1 (stereo not given in full),"activity, negative = inhibition",[20]; parasite line A,1.09% (inactive)
same,"activity, negative = inhibition",[20]; parasite line B,3.21% (inactive)
CC(C)(C)c1ccc(CN2CCN(C(c3ccccc3)c3ccc(Cl)cc3)CC2)cc1 (stereo not given),Potency,[16],inactive
